Measurements taken from article PMC12820563, “FoxP3 forms a head-to-head dimer in vivo and stabilizes its multimerization on adjacent microsatellites”.
Whole data set: some 16,000 sequences, median “rpm ratio (pull-down/input)” near 0.5, cut for the highest 2% near 5.5. The full list was thinned out, with the highest values kept by preference.

Each sequence was assayed against T1, MBP-FoxP3dN (Mus musculus, UniProt Q99JB6 188-423) (assay: PD-seq (MBP pull-down with sequencing); 20 mM Tris-HCl pH 7.5, 100 mM NaCl, 1.5 mM MgCl2, 0.4 uM protein, 0.1 uM dsDNA library, 30 min, room temperature, amylose pull-down; high values mean tight binding). Conditions: protein: recombinant; tags: His6-MBP; chain copies: 2; dsDNA, one strand shown.
T1 sequence: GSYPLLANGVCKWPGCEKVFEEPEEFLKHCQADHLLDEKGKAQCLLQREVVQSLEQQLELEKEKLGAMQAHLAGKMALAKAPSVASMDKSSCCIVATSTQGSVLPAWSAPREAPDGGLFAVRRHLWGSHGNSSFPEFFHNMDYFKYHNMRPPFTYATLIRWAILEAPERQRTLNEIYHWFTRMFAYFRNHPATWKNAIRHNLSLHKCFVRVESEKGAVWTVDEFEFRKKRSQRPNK
In short: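 The N-terminus-lacking fragment of mouse FoxP3 or FoxP1 carried a His6-MBP tag and was expressed in E. coli. At 0.4 µM it was incubated with 0.1 µM Klenow-filled degenerate double-stranded DNA library for 30 min at room temperature in Tris pH 7.5 buffer with NaCl and MgCl2, and complexes were caught on amylose resin, washed three times, released with proteinase K, PCR-barcoded and Illumina-sequenced. Binding is reads-per-million enrichment of pull-down over input with replicates pooled.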

Row | Sequence | binding signal
1 | GATGATTGTTCTCCCAGCTGATGAATTCGTCGTCTCGAGTAAACAAATTTTCCTAATCTTTCTGTTCAAGCGCCATCTAC | 1.31 RPM ratio (pull-down/input)
2 | GATGATTGTTCTCCCAGCTGATGAATTATTTCATTCGAGTAAACAAATTTTCCTAATCTTTCTGTTCAAGCGCCATCTAC | 0.381 RPM ratio (pull-down/input)
3 | GATGATTGTTCTCCCAGCTGATGAATTGTGCCTCTCGAGTAAACAAATTTTCCTAATCTTTCTGTTCAAGCGCCATCTAC | 6.79 RPM ratio (pull-down/input)
4 | GATGATTGTTCTCCCAGCTGATGAATTTCTTTATTCGAGTAAACAAATTTTCCTAATCTTTCTGTTCAAGCGCCATCTAC | 1.53 RPM ratio (pull-down/input)
5 | GATGATTGTTCTCCCAGCTGATGAATTTTTTACTTCGAGTAAACAAATTTTCCTAATCTTTCTGTTCAAGCGCCATCTAC | 0.261 RPM ratio (pull-down/input)
6 | GATGATTGTTCTCCCAGCTGATGAATTTCAACTGTCGAGTAAACAAATTTTCCTAATCTTTCTGTTCAAGCGCCATCTAC | 0.377 RPM ratio (pull-down/input)
7 | GATGATTGTTCTCCCAGCTGATGAATTTGAGCACTCGAGTAAACAAATTTTCCTAATCTTTCTGTTCAAGCGCCATCTAC | 0.481 RPM ratio (pull-down/input)
8 | GATGATTGTTCTCCCAGCTGATGAATTCCGGCGTTCGAGTAAACAAATTTTCCTAATCTTTCTGTTCAAGCGCCATCTAC | 1.07 RPM ratio (pull-down/input)
9 | GATGATTGTTCTCCCAGCTGATGAATTACTTCTATCGAGTAAACAAATTTTCCTAATCTTTCTGTTCAAGCGCCATCTAC | 0.347 RPM ratio (pull-down/input)
10 | GATGATTGTTCTCCCAGCTGATGAATTAGCCGGCTCGAGTAAACAAATTTTCCTAATCTTTCTGTTCAAGCGCCATCTAC | 0.203 RPM ratio (pull-down/input)
11 | GATGATTGTTCTCCCAGCTGATGAATTGGTTGCATCGAGTAAACAAATTTTCCTAATCTTTCTGTTCAAGCGCCATCTAC | 2.53 RPM ratio (pull-down/input)
12 | GATGATTGTTCTCCCAGCTGATGAATTGTGAATGTCGAGTAAACAAATTTTCCTAATCTTTCTGTTCAAGCGCCATCTAC | 1.32 RPM ratio (pull-down/input)
13 | GATGATTGTTCTCCCAGCTGATGAATTGTTGCATTCGAGTAAACAAATTTTCCTAATCTTTCTGTTCAAGCGCCATCTAC | 7.63 RPM ratio (pull-down/input)
14 | GATGATTGTTCTCCCAGCTGATGAATTTTCGCATTCGAGTAAACAAATTTTCCTAATCTTTCTGTTCAAGCGCCATCTAC | 6.27 RPM ratio (pull-down/input)
15 | GATGATTGTTCTCCCAGCTGATGAATTTGCCTTGTCGAGTAAACAAATTTTCCTAATCTTTCTGTTCAAGCGCCATCTAC | 1.15 RPM ratio (pull-down/input)
16 | GATGATTGTTCTCCCAGCTGATGAATTGTACTTTTCGAGTAAACAAATTTTCCTAATCTTTCTGTTCAAGCGCCATCTAC | 0.551 RPM ratio (pull-down/input)
17 | GATGATTGTTCTCCCAGCTGATGAATTCGTATGCTCGAGTAAACAAATTTTCCTAATCTTTCTGTTCAAGCGCCATCTAC | 2.01 RPM ratio (pull-down/input)
18 | GATGATTGTTCTCCCAGCTGATGAATTATGATGTTCGAGTAAACAAATTTTCCTAATCTTTCTGTTCAAGCGCCATCTAC | 3.29 RPM ratio (pull-down/input)

Row | Sequence | binding signal
19 | GATGATTGTTCTCCCAGCTGATGAATTTGCTTGCTCGAGTAAACAAATTTTCCTAATCTTTCTGTTCAAGCGCCATCTAC | 6.22 RPM ratio (pull-down/input)
20 | GATGATTGTTCTCCCAGCTGATGAATTAGAATGTTCGAGTAAACAAATTTTCCTAATCTTTCTGTTCAAGCGCCATCTAC | 0.671 RPM ratio (pull-down/input)
21 | GATGATTGTTCTCCCAGCTGATGAATTGCAAGCGTCGAGTAAACAAATTTTCCTAATCTTTCTGTTCAAGCGCCATCTAC | 0.974 RPM ratio (pull-down/input)
22 | GATGATTGTTCTCCCAGCTGATGAATTTGTTTCTTCGAGTAAACAAATTTTCCTAATCTTTCTGTTCAAGCGCCATCTAC | 6.78 RPM ratio (pull-down/input)
23 | GATGATTGTTCTCCCAGCTGATGAATTGCATCTTTCGAGTAAACAAATTTTCCTAATCTTTCTGTTCAAGCGCCATCTAC | 5.4 RPM ratio (pull-down/input)
24 | GATGATTGTTCTCCCAGCTGATGAATTTAAACATTCGAGTAAACAAATTTTCCTAATCTTTCTGTTCAAGCGCCATCTAC | 0.704 RPM ratio (pull-down/input)
25 | GATGATTGTTCTCCCAGCTGATGAATTTTGTCTCTCGAGTAAACAAATTTTCCTAATCTTTCTGTTCAAGCGCCATCTAC | 2.39 RPM ratio (pull-down/input)
26 | GATGATTGTTCTCCCAGCTGATGAATTTTGCTACTCGAGTAAACAAATTTTCCTAATCTTTCTGTTCAAGCGCCATCTAC | 2.59 RPM ratio (pull-down/input)
27 | GATGATTGTTCTCCCAGCTGATGAATTTTTTGGCTCGAGTAAACAAATTTTCCTAATCTTTCTGTTCAAGCGCCATCTAC | 0.204 RPM ratio (pull-down/input)
28 | GATGATTGTTCTCCCAGCTGATGAATTGGCGTCCTCGAGTAAACAAATTTTCCTAATCTTTCTGTTCAAGCGCCATCTAC | 1.06 RPM ratio (pull-down/input)
29 | GATGATTGTTCTCCCAGCTGATGAATTTGTTGTGTCGAGTAAACAAATTTTCCTAATCTTTCTGTTCAAGCGCCATCTAC | 8.35 RPM ratio (pull-down/input)
30 | GATGATTGTTCTCCCAGCTGATGAATTATTAGCTTCGAGTAAACAAATTTTCCTAATCTTTCTGTTCAAGCGCCATCTAC | 0.671 RPM ratio (pull-down/input)
31 | GATGATTGTTCTCCCAGCTGATGAATTGTTTCTTTCGAGTAAACAAATTTTCCTAATCTTTCTGTTCAAGCGCCATCTAC | 1.93 RPM ratio (pull-down/input)
32 | GATGATTGTTCTCCCAGCTGATGAATTTTGCTATTCGAGTAAACAAATTTTCCTAATCTTTCTGTTCAAGCGCCATCTAC | 5.16 RPM ratio (pull-down/input)
33 | GATGATTGTTCTCCCAGCTGATGAATTTGCTTTCTCGAGTAAACAAATTTTCCTAATCTTTCTGTTCAAGCGCCATCTAC | 5.95 RPM ratio (pull-down/input)
34 | GATGATTGTTCTCCCAGCTGATGAATTGCAGACCTCGAGTAAACAAATTTTCCTAATCTTTCTGTTCAAGCGCCATCTAC | 0.496 RPM ratio (pull-down/input)
35 | GATGATTGTTCTCCCAGCTGATGAATTTAGCGCCTCGAGTAAACAAATTTTCCTAATCTTTCTGTTCAAGCGCCATCTAC | 1.56 RPM ratio (pull-down/input)
36 | GATGATTGTTCTCCCAGCTGATGAATTTATATTGTCGAGTAAACAAATTTTCCTAATCTTTCTGTTCAAGCGCCATCTAC | 2.37 RPM ratio (pull-down/input)
